Data published in publication PMC6919601, “Identification of Plasmodium dipeptidyl aminopeptidase allosteric inhibitors by high throughput screening” (PLoS ONE, 2019).
The whole screen tested about 110,000 compounds, of which about 230 (0.21%) showed an effect of 50% or more. The sample holds strong results, similar compounds and a random draw of the others, so the mix is not that of the screen.

molecular target: DPAP1 (Plasmodium falciparum, UniProt Q8IIJ9); experiment: primary screen, percent inhibition; read by cleavage of a fluorogenic dipeptide substrate; higher = more effect of the substance; set-up: species or system P. falciparum D10 trophozoite lysates; single well
Sequence (Q8IIJ9 whole entry, looked up): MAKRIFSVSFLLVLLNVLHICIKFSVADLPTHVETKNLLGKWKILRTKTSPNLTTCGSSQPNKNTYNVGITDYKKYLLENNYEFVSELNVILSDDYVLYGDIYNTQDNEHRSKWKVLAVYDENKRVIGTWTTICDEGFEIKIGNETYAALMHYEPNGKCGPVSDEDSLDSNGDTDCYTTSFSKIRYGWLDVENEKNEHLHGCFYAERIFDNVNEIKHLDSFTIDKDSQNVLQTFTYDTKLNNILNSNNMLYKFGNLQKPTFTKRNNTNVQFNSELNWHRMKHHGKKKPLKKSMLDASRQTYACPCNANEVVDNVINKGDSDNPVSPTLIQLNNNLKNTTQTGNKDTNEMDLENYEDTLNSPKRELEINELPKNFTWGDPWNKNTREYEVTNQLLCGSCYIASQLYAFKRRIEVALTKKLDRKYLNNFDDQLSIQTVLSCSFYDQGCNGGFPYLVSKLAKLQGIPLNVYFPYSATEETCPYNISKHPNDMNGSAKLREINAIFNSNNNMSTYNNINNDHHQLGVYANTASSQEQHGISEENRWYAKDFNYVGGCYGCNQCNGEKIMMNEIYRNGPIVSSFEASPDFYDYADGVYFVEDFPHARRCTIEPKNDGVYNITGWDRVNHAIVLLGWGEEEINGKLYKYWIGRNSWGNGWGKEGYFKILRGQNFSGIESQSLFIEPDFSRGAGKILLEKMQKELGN
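Note: 30 min substrate incubation versus DMSO and 10 µM JCP410 controls.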

SMILES	% Inhibition @ 10 uM
Cn1cc(CC(=O)NCc2ccccn2)c2ccccc21	87.4%
O=C(Nc1nc(-c2ccc(Br)cc2)cs1)c1ccco1	-2.99%
Cn1c(=O)c2c(nc(CN3CCc4ccccc4C3)n2Cc2ccccc2)n(C)c1=O	-0.499%
COCCCNC(=O)c1cnn2c(C(F)(F)F)cc(-c3cccs3)nc12	-2.26%
CC(C)CNCC(=O)Nc1sc2c(c1C(=O)Nc1ccc(Br)cc1)CCC2	-6.07%
CCOc1ccc(Nc2nc(-c3cccs3)cs2)cc1	-1.37%
COCCNC(=O)C1CCCN(S(=O)(=O)N(C)C2CCCCC2)C1 (stereo not drawn)	-2.86%
O=c1c2c3c(sc2[nH]c(=S)n1C1CCCCC1)CCCC3	9.26%
CS(=O)(=O)c1sc2nc(-c3cccs3)cc(-c3ccccc3)c2c1N	64.2%
OC(Cn1ccnc1)(c1ccc(F)cc1)c1ccccn1 (stereo not drawn)	2.62%
Cc1c(CNC(=O)c2cc(-c3ccccc3)nc3ccc(Br)cc23)cnn1C	-2.9%
COc1ccc(/C=C/C(=O)N2c3ccccc3C(C)(c3ccccc3)CC2(C)C)cc1 (stereo not drawn)	56.6%
Nc1ccc(NC2=C(N3CCCCC3)C(=O)c3ccccc3C2=O)cc1	53.5%
N=C1S/C(=C\c2c[nH]nc2-c2ccccc2)C(=O)N1c1nccs1	11.2%
CC(C)CCn1nnc2sc3c(c2c1=O)CCC(C)C3 (stereo not drawn)	-6.78%
C=CCSc1nc(N)c(C#N)c(CC)c1C#N	65.5%
CCOc1ccc(-c2nn3c(-c4cc(OC)c(OC)c(OC)c4)nnc3s2)cc1	56.2%
Cc1ccc(NC(=O)CN2C(=O)S/C(=C\c3ccccc3O)C2=O)cc1	50.5%
CCn1cc(CNC(=O)c2cc(-c3ccccc3OC)nc3ccccc23)cn1	-10.2%
CSc1ccc(CN2CCN(c3cccc(Cl)c3)CC2)cc1	0.847%
COc1ccc2nc3sc(C(=O)N4CCN(C)CC4)cc3cc2c1	-5.06%
Cc1ccc(-c2nc3cnn(-c4ccccc4)c(O)c-3n2)cc1	2%
Sc1nc(-c2ccccc2)cn1-c1ccccc1	37.1%
Cc1cc(C)c2c(n1)nn1c(C3CC3)cc(C(F)(F)F)nc21	2.54%
COc1cc(NC(=O)C(C)Oc2ccccc2)cc(OC)c1 (stereo not drawn)	-2.8%
COc1ccc(-c2nc(CSc3nnc(C)n4c3cc3oc(C)cc34)c(C)o2)cc1	3.61%

SMILES	% Inhibition @ 10 uM
Cc1ccc2c(c1)-c1onc(C(=O)NCCCOC(C)C)c1CO2	1.97%
Cc1ccc2c(c1)-c1onc(C(=O)NCCN(C)C)c1CO2	-4.37%
N#Cc1c(C(F)(F)F)cc(-c2ccccc2)nc1S	73.6%
CCOc1c(/C=C2/S/C(=N\c3ccccc3)N(C)C2=O)cccc1OC	1.57%
COc1cccc2cc(-c3cn(-c4cccc(C)c4)c(S)n3)c(=O)oc12	20.1%
Cc1cccc(NS(=O)(=O)c2ccccc2)n1	-3.56%
Cc1ccc2[nH]c3nc(S)nnc3c2c1	12.4%
O=C1CC(c2ccccc2)NC(=O)N1 (stereo not drawn)	-2.86%
Cc1nsc2ccc(Cl)cc12	55%
CCSc1c(S)cnn(-c2ccccc2)c1=O	1.7%
OC1(c2ccc(Br)cc2)CCN(Cc2cccc(Cl)c2)CC1	-3.6%
CCOC(=O)c1cc2c(=O)n3ccccc3nc2n(CCOC)/c1=N\C(=O)C(C)(C)C	-2.04%
O=C1c2cccc3cccc(c23)C(=O)N1CCN1CCN(S(=O)(=O)c2ccc(Cl)cc2)CC1	5.97%
COc1ccccc1S(=O)Cc1ccc(C(=O)NCCc2ccc(Cl)cc2)o1 (stereo not drawn)	-4.96%
COCCNc1nc2c(S(=O)(=O)c3ccccc3)nnn2c2ccsc12	-0.256%
Cc1nn2c3ccccc3nc2c2ccccc12	5.3%
CCc1c(C#N)c(N)nc(SCc2ccccc2)c1C#N	42.7%
CC12CC3CC(C)(C1)CC(OCCNC(=O)c1noc4c1COc1ccccc1-4)(C3)C2	49%
CCOC(=O)C1=C(O)/C(=C\c2cc(C)n(-c3ccccc3C(=O)OC)c2C)N=C1C	3.47%
Cc1ccc(O)c(/C=N/c2c(C)nn(C)c2C)c1	7.26%
N=C1S/C(=C\c2ccco2)C(=O)N1c1nccs1	-3.74%
COc1ccc(NC(=O)C2=C(C)NC(=O)NC2c2ccc(OC)cc2)cc1 (stereo not drawn)	9.5%
O=C1c2ccccc2C(=O)N1CNc1ccc(Cl)c(Cl)c1	-1.17%
CCOC(=O)c1sc(-c2ccccc2)nc1O	66.9%
O=C(c1ccccn1)c1conc1C(=O)c1cccs1	1.82%
